We go through five compounds from PubChem BioAssay (EPA / NIEHS).

Records with an inconclusive call do not appear. Activity calls are given as the source filed them. How the source made its calls, unless noted: active means hit-call score of the fitted dose curve at least 0.9, where 1 is the maximum; inactive means score below 0.9.

Experiment [1] in a line: ATG_NFI_CIS: Attagene CIS-FACTORIAL HepG2 Assay for human Nuclear Factor I (NFI) (AID 2282989). Particulars: HepG2 cis-regulatory reporter, NFI response element transcription; actives raise or lower the signal. The gist of the method:
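Read-out: reporter mRNA via RT-PCR plus capillary electrophoresis with fluorescence detection. Transiently transfected HepG2 (endogenous TF activity on cis promoters), 24 h compound exposure; gain or loss of signal fitted against DMSO.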

Experiment [2] addresses Myc proto-oncogene protein (Homo sapiens) (UniProt P01106). As to the kind of experiment: ATG_Myc_CIS: Attagene CIS-FACTORIAL HepG2 Assay for human Myelocytomatosis (Myc) Proto-Oncogene Transcription Factor (AID 2282990). Particulars: HepG2, Attagene cis-reporter transcription factor activity; actives raise or lower the signal. The gist of the method:
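Transiently transfected HepG2 cells bearing cis-promoter reporter units for endogenous transcription factors; 24 h exposure. Reporter mRNA measured by RT-PCR, 6-FAM primer extension, HpaI cut and capillary electrophoresis; bidirectional fit relative to DMSO.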

A short description of experiment [3]: ATG_NF_kB_CIS: Attagene CIS-FACTORIAL HepG2 Assay for human Nuclear Factor Kappa B (NF-kB) (AID 2282991). Conditions: HepG2 Attagene cis-factorial NF-kB reporter mRNA; actives raise or lower the signal. Summed up:
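Read-out: reporter transcript levels quantified by RT-PCR plus capillary electrophoresis of 6-FAM-labelled, HpaI-cut fragments. Transfected HepG2 cells, 24 h compound exposure, endogenous NF-kB-driven cis element; gain or loss scored versus DMSO.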

Experiment [4] is described as follows: ATG_NRF2_ARE_CIS: Attagene CIS-FACTORIAL HepG2 Assay for human Nuclear Factor Erythroid 2 Related Factor 2 (NFR2) response to Antioxidant Response Elements (ARE) (AID 2282992).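 On AC50: reporter mRNA level measured by RT-PCR and capillary electrophoresis fluorescence.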 Particulars: HepG2 Attagene ARE/NRF2 reporter, transcription factor activity; actives raise or lower the signal. The gist of the method: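 Endogenous transcription factor activity in human liver HepG2 cells is tracked via a cis-element-driven reporter within a multiplexed set. mRNA induction is read by RT-PCR and capillary electrophoresis after 24 h, with DMSO as baseline.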

The nature of experiment [5]: ATG_Oct_MLP_CIS: Attagene CIS-FACTORIAL HepG2 Assay for human Octamer-Binding Transcription Factor (Oct) (AID 2282993). Conditions: HepG2 Attagene cis-factorial Oct reporter, mRNA; actives raise or lower the signal. Summed up: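 Read-out: reporter mRNA via RT-PCR plus capillary electrophoresis of 6-FAM-labelled fragments. Transiently transfected HepG2, 24 h exposure, endogenous TF activity on cis elements. Gain or loss of signal fitted relative to DMSO.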

Experiment [6] addresses Cellular tumor antigen p53 (Homo sapiens) (UniProt P04637). Kind of experiment: ATG_p53_CIS: Attagene CIS-FACTORIAL HepG2 Assay for human p53 Transcription Factor (AID 2282994). Conditions: HepG2 p53 cis-element reporter, Attagene mRNA; actives raise or lower the signal. Summed up:
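Steps: transfect HepG2 with multiplexed cis reporter constructs; dose chemicals 24 h; extract RNA, reverse-transcribe, PCR-amplify reporter sequences; FAM-label, HpaI-digest, resolve fragments by CE. Activity fitted both directions relative to DMSO.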

Experiment [7] addresses human Peroxisome Proliferator-activated Receptor alpha (PPARa), PPARA (gene 5465) (UniProt Q07869). As to the kind of experiment: ATG_PPARa_TRANS: Attagene TRANS-FACTORIAL HepG2 Assay for human Peroxisome Proliferator-activated Receptor alpha (PPARa) (AID 2283001; active means hit-call score of the fitted dose curve at least 0.9, where 1 is the maximum). Summed up:
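HepG2, transient MRTU transfection, 24 h treatment. RT-PCR → FAM labelling → capillary electrophoresis. Fit vs DMSO, positive direction.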

Experiment [8] concerns the target human Peroxisome Proliferator-activated Receptor delta (PPARd), PPARD (gene 5467) (UniProt Q03181). Kind of experiment: ATG_PPARd_TRANS: Attagene TRANS-FACTORIAL HepG2 Assay for human Peroxisome Proliferator-activated Receptor delta (PPARd) (AID 2283002; active means hit-call score of the fitted dose curve at least 0.9, where 1 is the maximum). Summed up: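 HepG2 cells transiently transfected with GAL4-UAS multiplexed reporter units driven by exogenous chimeric NR-GAL4 proteins; 24 h compound exposure. Reporter mRNA measured by RT-PCR, 6-FAM primer extension, HpaI digestion and capillary electrophoresis; gain of signal fitted relative to DMSO.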

Experiment [9] deals with Peroxisome proliferator-activated receptor gamma (Homo sapiens) (UniProt P37231). Kind of experiment: ATG_PPARg_TRANS: Attagene TRANS-FACTORIAL HepG2 Assay for human Peroxisome Proliferator-activated Receptor-gamma (PPARg) (AID 2283007; active means hit-call score of the fitted dose curve at least 0.9, where 1 is the maximum). Summed up:
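Read-out: reporter mRNA induction, detected by fluorescence after RT-PCR and capillary electrophoresis. Transiently transfected human HepG2 liver cells carrying a chimeric NR-Gal4 construct were dosed for 24 h; activity was fitted upward relative to DMSO.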

Experiment [10] has as its target Nuclear receptor subfamily 1 group I member 2 (Homo sapiens) (UniProt O75469). Kind of experiment: ATG_PXR_TRANS: Attagene TRANS-FACTORIAL HepG2 Assay for human Pregnane X Receptor (PXR) (AID 2283008; active means hit-call score of the fitted dose curve at least 0.9, where 1 is the maximum). Summed up: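 HepG2 transfected (FuGene 6) with GAL4-UAS reporter units + PXR-Gal4 chimera; dosed 24 h. Total RNA → oligo(dT) RT → PCR → 6-FAM primer extension → HpaI cut → CE. Gain-of-signal vs DMSO.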

For experiment [11], the target named is human Retinoic Acid Receptor beta (RARb), RARB (gene 5915) (UniProt P10826). As to the kind of experiment: ATG_RARb_TRANS: Attagene TRANS-FACTORIAL HepG2 Assay for human Retinoic Acid Receptor beta (AID 2283004; active means hit-call score of the fitted dose curve at least 0.9, where 1 is the maximum). The gist of the method: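 HepG2, transient MRTU transfection, NR–Gal4 chimera, 24 h treatment; RT-PCR plus CE fluorescence detection of reporter mRNA; gain of signal vs DMSO.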
Chain of human Retinoic Acid Receptor beta (RARb), RARB (gene 5915) (P10826 whole entry, looked up, the tested form may be a part): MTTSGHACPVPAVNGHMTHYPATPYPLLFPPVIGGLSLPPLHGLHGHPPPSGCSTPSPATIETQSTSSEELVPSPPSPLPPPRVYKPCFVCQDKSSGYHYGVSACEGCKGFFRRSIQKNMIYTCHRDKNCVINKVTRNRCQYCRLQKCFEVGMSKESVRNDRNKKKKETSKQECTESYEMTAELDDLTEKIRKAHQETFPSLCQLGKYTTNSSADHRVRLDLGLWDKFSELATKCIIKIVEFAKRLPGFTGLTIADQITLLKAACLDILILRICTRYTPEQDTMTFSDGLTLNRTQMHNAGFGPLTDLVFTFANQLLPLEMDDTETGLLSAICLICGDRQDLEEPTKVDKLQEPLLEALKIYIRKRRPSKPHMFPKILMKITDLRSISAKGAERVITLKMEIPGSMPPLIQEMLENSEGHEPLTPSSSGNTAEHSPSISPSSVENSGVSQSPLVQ

Experiment [12] has as its target Retinoic acid receptor alpha (Homo sapiens) (UniProt P10276). As to the kind of experiment: ATG_RARa_TRANS: Attagene TRANS-FACTORIAL HepG2 Assay for human Retinoic Acid Receptor alpha (RARa) (AID 2283005; active means hit-call score of the fitted dose curve at least 0.9, where 1 is the maximum). The gist of the method:
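HepG2 transiently transfected with multiplex GAL4-UAS reporter units including a human RARa–GAL4 chimera; 24 h compound exposure. Reporter mRNA quantified by RT-PCR, 6-FAM labeling and capillary electrophoresis; gain of signal versus DMSO.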

Experiment [13] deals with human RAR-related Orphan Receptor gamma (RORg), RORC (gene 6097) (UniProt P51449). As to the kind of experiment: ATG_RORg_TRANS: Attagene TRANS-FACTORIAL HepG2 Assay for human RAR-related Orphan Receptor gamma (RORg) (AID 2283011; active means hit-call score of the fitted dose curve at least 0.9, where 1 is the maximum). Summed up: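 Activity is scored as increase in GAL4-UAS reporter mRNA over DMSO, detected by fluorescent RT-PCR and capillary electrophoresis in HepG2 cells transiently expressing a RORg-Gal4 chimera, 24 h after dosing.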
Chain of human RAR-related Orphan Receptor gamma (RORg), RORC (gene 6097) (P51449 whole entry, looked up, the tested form may be a part): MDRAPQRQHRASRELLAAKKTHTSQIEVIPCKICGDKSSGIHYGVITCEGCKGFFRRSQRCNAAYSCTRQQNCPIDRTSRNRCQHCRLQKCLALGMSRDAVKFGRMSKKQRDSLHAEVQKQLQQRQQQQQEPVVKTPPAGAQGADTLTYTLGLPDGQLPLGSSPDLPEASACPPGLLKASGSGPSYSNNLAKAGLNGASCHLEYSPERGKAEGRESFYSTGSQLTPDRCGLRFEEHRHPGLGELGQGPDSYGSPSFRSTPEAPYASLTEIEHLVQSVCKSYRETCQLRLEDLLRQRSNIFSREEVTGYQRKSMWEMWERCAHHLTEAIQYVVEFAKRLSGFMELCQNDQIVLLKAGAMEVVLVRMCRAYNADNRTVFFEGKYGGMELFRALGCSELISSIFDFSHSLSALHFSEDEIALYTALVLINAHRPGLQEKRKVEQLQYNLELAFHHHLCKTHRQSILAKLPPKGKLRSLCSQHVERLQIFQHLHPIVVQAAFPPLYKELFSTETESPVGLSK

Experiment [14] is described as follows: BSK_3C_uPAR: BioMAP Diversity Plus: 3C Assay for Urokinase-type plasminogen activator receptor (uPAR) Biomarker Activity (AID 2282998). Particulars: BioMAP 3C HUVEC, uPAR biomarker ELISA; actives raise or lower the signal. Summed up: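 HUVEC primary cells; 24 h post-dose; uPAR by ELISA; gain or loss of signal fitted bidirectionally vs DMSO baseline.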
For orientation: In an ELISA, binding on a coated surface is turned into a signal by an enzyme label.

Experiment [15] can be described thus: BSK_3C_VCAM1: BioMAP Diversity Plus: 3C Assay for Vascular cell adhesion molecule 1 (VCAM1) Biomarker Activity (AID 2282999). Conditions: BioMAP 3C HUVEC, VCAM1 ELISA, cytokine-stimulated; actives raise or lower the signal. The gist of the method: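 HUVEC primary cells, 24 h compound exposure; VCAM-1 by ELISA; gain/loss of signal fitted bidirectionally vs DMSO baseline.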

Experiment [16] in a line: BSK_4H_Eotaxin3: BioMAP Diversity Plus: 4H Assay for Eotaxin 3 Biomarker Activity (AID 2283000).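 On outcome: CCL26 protein level quantified by ELISA in parallel with SRB cytotoxicity check.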 Particulars: primary human endothelial cells (HUVEC); actives raise or lower the signal. The gist of the method: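 Endothelial primary cells (human umbilical vein) exposed to compound for 24 h. ELISA detection of Eotaxin-3.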
Read-out in experiment [17]: Intercellular Adhesion Molecule 1 (ICAM1), ICAM1 (gene 3383)
As to the kind of experiment: BSK_3C_ICAM1: BioMAP Diversity Plus: 3C Assay for Intercellular Adhesion Molecule 1 (ICAM1) Biomarker Activity (AID 2283003). Particulars: primary human endothelial cells (HUVEC); actives raise or lower the signal. Summed up:
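ELISA readout of ICAM1 in human umbilical vein endothelial cells in the 3C system, taken 24 h post-dose. Gain or loss of signal versus DMSO was fitted in both directions, with SRB total-protein staining run in parallel.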

Experiment [18] is described as follows: BSK_3C_Proliferation: Cell Proliferation Assessment in the BioMAP Diversity Plus: 3C Assay (AID 2283006).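 On AC50: potency may reflect either rise or fall in cell number versus DMSO.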 Conditions: primary human endothelial cells (HUVEC). The gist of the method: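 Proliferation as total protein: sulforhodamine B (0.1%) stain of TCA-fixed subconfluent human umbilical vein endothelial cells, absorbance 560 nm, 48 h after dosing. Activity fitted in both directions against DMSO baseline.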

In experiment [19] the target is human Retinoic Acid Receptor gamma (RARg), RARG (gene 5916) (UniProt P13631). As to the kind of experiment: ATG_RARg_TRANS: Attagene TRANS-FACTORIAL HepG2 Assay for human Retinoic Acid Receptor gamma (RARg) (AID 2283009; active means hit-call score of the fitted dose curve at least 0.9, where 1 is the maximum;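 further: AC50 is for reporter induction above DMSO meaning RARg activation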). Summed up: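 Transactivation of exogenous RARg-Gal4 fusion measured as reporter transcript induction after 24 h in transfected HepG2 cells. RNA reverse-transcribed, amplified, fluorescently labeled and resolved by capillary electrophoresis; increase relative to DMSO.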
Chain of human Retinoic Acid Receptor gamma (RARg), RARG (gene 5916) (P13631 whole entry, looked up, the tested form may be a part): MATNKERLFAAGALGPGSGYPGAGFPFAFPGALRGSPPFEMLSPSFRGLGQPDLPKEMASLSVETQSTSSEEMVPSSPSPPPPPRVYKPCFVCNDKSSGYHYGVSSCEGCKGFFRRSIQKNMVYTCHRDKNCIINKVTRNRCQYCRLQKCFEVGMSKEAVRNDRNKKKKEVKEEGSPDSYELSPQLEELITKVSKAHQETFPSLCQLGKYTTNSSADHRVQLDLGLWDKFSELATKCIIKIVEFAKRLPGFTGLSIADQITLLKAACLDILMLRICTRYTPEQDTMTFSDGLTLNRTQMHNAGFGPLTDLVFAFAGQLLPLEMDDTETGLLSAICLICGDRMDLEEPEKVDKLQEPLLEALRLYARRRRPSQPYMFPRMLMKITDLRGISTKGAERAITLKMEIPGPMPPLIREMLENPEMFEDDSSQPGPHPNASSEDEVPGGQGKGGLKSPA

In general, AC50 refers to the concentration giving half of the maximal activity seen.

Chain of Nuclear receptor subfamily 1 group I member 2 (Homo sapiens) (O75469 whole entry, looked up, the tested form may be a part): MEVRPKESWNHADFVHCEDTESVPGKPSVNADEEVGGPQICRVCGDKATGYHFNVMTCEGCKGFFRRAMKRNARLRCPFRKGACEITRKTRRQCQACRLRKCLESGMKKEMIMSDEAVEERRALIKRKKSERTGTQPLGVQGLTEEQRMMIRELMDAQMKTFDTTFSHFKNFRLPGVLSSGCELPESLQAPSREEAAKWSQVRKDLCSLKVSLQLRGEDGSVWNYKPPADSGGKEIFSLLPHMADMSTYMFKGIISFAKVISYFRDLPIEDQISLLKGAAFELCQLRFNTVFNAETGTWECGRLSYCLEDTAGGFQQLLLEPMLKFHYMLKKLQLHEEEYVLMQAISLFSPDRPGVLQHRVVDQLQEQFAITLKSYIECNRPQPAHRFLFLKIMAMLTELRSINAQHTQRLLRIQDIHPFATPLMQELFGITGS
Chain of human Peroxisome Proliferator-activated Receptor delta (PPARd), PPARD (gene 5467) (Q03181 whole entry, looked up, the tested form may be a part): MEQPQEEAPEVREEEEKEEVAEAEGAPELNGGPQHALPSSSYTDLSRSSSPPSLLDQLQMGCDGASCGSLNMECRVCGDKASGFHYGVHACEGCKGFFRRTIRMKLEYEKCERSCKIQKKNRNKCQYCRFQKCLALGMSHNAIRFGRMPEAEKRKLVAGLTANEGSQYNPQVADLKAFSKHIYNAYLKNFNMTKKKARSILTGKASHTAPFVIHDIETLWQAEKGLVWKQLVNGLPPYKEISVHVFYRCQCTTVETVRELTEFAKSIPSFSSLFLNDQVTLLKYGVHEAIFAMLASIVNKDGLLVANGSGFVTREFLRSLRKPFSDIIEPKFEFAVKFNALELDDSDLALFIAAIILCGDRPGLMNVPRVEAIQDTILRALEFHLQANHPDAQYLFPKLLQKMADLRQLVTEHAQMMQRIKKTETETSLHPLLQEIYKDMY
Chain of Myc proto-oncogene protein (Homo sapiens) (P01106 whole entry, looked up): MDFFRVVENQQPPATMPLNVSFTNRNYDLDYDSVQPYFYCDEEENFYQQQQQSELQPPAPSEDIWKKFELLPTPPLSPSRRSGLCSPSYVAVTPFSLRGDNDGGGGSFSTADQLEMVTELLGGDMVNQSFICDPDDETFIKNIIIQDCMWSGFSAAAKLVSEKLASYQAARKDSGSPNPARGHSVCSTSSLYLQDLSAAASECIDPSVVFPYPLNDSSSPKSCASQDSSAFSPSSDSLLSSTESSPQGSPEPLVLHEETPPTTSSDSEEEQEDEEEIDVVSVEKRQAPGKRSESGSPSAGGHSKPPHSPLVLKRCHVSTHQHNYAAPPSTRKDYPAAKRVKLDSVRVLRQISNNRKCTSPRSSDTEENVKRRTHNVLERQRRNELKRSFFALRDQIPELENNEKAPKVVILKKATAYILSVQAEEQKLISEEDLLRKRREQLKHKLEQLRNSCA
Chain of human Peroxisome Proliferator-activated Receptor alpha (PPARa), PPARA (gene 5465) (Q07869 whole entry, looked up): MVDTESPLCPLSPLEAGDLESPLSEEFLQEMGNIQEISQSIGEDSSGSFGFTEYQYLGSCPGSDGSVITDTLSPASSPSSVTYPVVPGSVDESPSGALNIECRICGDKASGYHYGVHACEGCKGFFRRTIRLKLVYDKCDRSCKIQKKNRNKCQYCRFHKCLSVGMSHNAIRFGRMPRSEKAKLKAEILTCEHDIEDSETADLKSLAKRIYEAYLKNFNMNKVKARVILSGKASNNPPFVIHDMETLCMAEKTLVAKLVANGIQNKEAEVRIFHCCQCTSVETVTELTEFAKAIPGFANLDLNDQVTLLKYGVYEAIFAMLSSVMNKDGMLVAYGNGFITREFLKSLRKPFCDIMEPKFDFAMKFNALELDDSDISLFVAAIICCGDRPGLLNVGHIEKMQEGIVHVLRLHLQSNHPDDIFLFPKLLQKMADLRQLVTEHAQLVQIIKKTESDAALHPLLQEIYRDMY
Chain of Cellular tumor antigen p53 (Homo sapiens) (P04637 whole entry, looked up, the tested form may be a part): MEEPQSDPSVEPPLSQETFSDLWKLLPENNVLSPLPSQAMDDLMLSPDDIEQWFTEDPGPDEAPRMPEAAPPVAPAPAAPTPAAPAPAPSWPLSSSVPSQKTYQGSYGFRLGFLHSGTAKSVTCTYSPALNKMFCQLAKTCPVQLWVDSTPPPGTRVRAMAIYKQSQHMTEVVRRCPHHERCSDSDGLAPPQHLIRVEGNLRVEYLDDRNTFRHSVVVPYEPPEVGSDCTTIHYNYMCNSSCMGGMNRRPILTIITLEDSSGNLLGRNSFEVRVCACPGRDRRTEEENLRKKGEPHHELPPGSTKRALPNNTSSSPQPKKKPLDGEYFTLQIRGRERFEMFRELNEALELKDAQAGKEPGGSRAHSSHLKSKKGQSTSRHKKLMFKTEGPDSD
Chain of Peroxisome proliferator-activated receptor gamma (Homo sapiens) (P37231 whole entry, looked up, the tested form may be a part): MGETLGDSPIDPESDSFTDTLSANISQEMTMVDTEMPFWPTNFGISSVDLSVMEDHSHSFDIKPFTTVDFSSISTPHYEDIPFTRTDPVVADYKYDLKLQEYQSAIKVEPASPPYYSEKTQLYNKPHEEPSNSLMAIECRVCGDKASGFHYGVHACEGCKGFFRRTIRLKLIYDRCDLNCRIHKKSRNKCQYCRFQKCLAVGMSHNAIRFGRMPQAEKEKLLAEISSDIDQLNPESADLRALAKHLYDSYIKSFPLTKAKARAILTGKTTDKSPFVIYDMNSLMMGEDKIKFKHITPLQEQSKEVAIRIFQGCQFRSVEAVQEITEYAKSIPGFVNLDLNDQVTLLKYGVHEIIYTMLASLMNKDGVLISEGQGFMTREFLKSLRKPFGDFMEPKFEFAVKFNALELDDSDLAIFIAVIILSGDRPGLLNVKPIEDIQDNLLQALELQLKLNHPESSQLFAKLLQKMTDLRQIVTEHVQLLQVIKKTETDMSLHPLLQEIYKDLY
Chain of Retinoic acid receptor alpha (Homo sapiens) (P10276 whole entry, looked up, the tested form may be a part): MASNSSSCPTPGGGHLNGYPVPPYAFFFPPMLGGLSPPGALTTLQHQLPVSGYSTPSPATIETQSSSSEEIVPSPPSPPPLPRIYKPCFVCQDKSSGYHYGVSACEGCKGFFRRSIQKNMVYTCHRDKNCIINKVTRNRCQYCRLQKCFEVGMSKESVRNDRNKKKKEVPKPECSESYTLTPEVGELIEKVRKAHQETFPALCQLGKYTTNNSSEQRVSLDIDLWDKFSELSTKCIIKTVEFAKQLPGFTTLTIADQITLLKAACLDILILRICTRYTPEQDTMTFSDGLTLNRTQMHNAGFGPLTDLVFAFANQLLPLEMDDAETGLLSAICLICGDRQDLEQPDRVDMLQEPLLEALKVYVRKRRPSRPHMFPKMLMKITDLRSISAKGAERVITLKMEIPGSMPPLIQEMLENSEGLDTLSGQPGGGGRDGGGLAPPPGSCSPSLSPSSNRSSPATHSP

For `CC=CC(F)(F)C(F)(F)C(F)(F)F`, the compound was called inactive in [1], in experiment [2], in experiment [3], in experiment [4], in experiment [5] and in experiment [6]. Moreover, the result in [7], in experiment [8], in experiment [9] and in experiment [10] was inactive.

On to `NC(=O)C1CO1` (stereo not given), for which the compound was classed as inactive in [1], in experiment [2], in experiment [3], in experiment [4], in [5] and in experiment [6]. Also, the result in experiment [7], in [8], in experiment [11], in experiment [12] and in experiment [13] was inactive.

As for `CC(C)C(=O)C(C)C`, the compound was called inactive in experiment [1], in experiment [2], in [3], in experiment [6], in [14] and in experiment [15]. Further, the result in experiment [16], in experiment [8], in experiment [17] and in [18] was inactive. For the same compound, the AC50 in experiment [4] is 27.1 µM (active); in experiment [5], 29.2 µM (active); in [9], 6.38 µM (active).

For the compound `CC(C)(c1cc(Br)c(OCCO)c(Br)c1)c1cc(Br)c(OCCO)c(Br)c1`, the AC50 in experiment [1] is 45.1 µM (active); in experiment [4], 18.6 µM (active); in [5] it was 17.7 µM (active); in [6], 7 µM (active); in experiment [14], 16.2 µM (active); in experiment [15], 27.3 µM (active). In addition, the AC50 in experiment [16] was 8.31 µM (active); in experiment [17], 28 µM (active); in experiment [18], 11.9 µM (active); in experiment [10], 1.71 µM (active); in [19], 0.454 µM (active). For the same compound, the compound was classed as inactive in experiment [2], in [3], in experiment [8], in [11] and in experiment [12].

Consider `Cc1cccc(N(C)C(=S)Oc2ccc3ccccc3c2)c1`, for which the outcome in experiment [1], in experiment [2], in [3], in experiment [5], in experiment [6] and in [7] was inactive. Further, the compound was called inactive in [8]. Besides, the AC50 was 19.8 µM (active) in experiment [4], 2.88 µM (active) in [9] and 0.337 µM (active) in experiment [10].
